Bioassay records as filed in PubChem BioAssay.
CYP2C19 inhib = human CYP2C19 inhibition; AID 778; P33261; CYP2C19 Supersomes, luciferin-H EGE luminescence, 30 min; hit rate 21% among 96,000; inhibition, % at 5 µM;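 active means CYP2C19 inhibition above a set limit at 5 µM in the primary screen, cut at about 50% in these data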;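 further: plate controls were negative control wells for no effect and 2.5 mM tranylcypromine positive control for full effect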
CYP2C9 inh = inhibitors of human CYP2C9. hit rate 20% among 96,000. CYP2C9 Supersomes, luciferin-H conversion, luminescence. AID 777. inhibition, % at 5 µM. P11712;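 active means blocking of liver enzyme CYP2C9 beyond about 50% at 5 µM, limit read from the data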
Target sequence (P11712 whole entry, looked up): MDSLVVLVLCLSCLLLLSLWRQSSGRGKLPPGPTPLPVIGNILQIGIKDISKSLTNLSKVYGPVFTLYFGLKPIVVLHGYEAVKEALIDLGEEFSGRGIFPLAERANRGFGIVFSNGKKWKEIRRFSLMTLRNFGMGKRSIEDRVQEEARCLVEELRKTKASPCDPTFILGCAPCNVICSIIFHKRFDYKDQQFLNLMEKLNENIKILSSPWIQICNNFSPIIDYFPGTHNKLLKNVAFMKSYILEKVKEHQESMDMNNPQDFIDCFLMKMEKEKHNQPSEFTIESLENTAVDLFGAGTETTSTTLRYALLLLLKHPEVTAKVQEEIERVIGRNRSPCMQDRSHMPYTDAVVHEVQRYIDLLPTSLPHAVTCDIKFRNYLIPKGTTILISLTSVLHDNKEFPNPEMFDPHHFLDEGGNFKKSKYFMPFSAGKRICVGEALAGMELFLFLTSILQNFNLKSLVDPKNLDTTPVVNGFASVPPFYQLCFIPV
CYP2C19 act = increases human CYP2C19 enzyme activity. P33261. recombinant CYP2C19, luciferin-H EGE luminescence; hits give high values; 0 = fully inhibited enzyme, 1 = untreated enzyme. activation factor at 5 µM. 96,000 tested, under 10 active;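 active means activation factor of at least 2 at 5 µM in the primary screen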;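 further: 0 = wells with 2.5 mM tranylcypromine and 1 = vehicle-only wells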
Measles CPE = protection of cells from measles virus; Measles virus-infected cells, CPE protection, absorbance; protection (pct of control), % at 4 µM; hit rate 1.5% among 140,000; in the data active means protection mostly above about 24%, no sharp cut-off; inactive means mostly below about 26%
CYP2C9 activ = activators of human CYP2C9; activation factor at 5 µM; P11712; hit rate 1.4% among 96,000; recombinant CYP2C9, luciferin-H conversion, luminescence; hits give high values; factor 1 = untreated enzyme, 0 = blocked;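 active means activation factor of 2 or more for CYP2C9 at a 5 µM dose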;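 further: 0 = sulfaphenazole-blocked wells and 1 = vehicle-only wells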
Active calls of the source: *; · = no result given. Most compounds without a hit are left out; they make up all but 22% or so of the library.

SMILES	CYP2C19 inhib	CYP2C9 inh	CYP2C19 act	Measles CPE	CYP2C9 activ
Brc1ccc(C2=CC(c3cccs3)n3ncnc3N2)cc1 (configuration not stated)	35	42	0.7	16	0.6
COC(=O)c1ccc(N2CCCCC2)c(NS(=O)(=O)c2ccc(C)cc2)c1	32	87*	0.7	4	0.1
O=C(c1cccc2ccccc12)N1CCN(c2ccc([N+](=O)[O-])c(NCc3ccco3)c2)CC1	·	·	·	18	·
Cc1ccc2nc(NC(=O)C3CCCN(S(=O)(=O)c4cnc[nH]4)C3)sc2c1 (configuration not stated)	26	51*	0.7	15	0.5
Cc1nccn1CC(O)COC1CCCCC1 (configuration not stated)	0	-9	1	18	1.1
O=C(c1cc(-c2ccccc2O)on1)N1CCc2ccccc2C1	14	-26	0.9	8	1.3
COc1ccccc1CN1C(=O)CN(C2CCCCCC2)C(=O)C1c1ccc(F)cc1 (configuration not stated)	57*	44	0.4	4	0.6
Cc1ccc(SC(=O)COc2ccccc2C)cc1	9	12	0.9	4	0.9
O=C(NCCc1ccccc1)c1ccc(-c2ccccc2C(F)(F)F)o1	·	·	·	3	·
N/N=C(\c1ccccc1)C12CN3CN(CN(C3)C1)C2	·	·	·	19	·
CCOc1ccc(CCNC(=O)CSc2nn(-c3ccc(C)c(Cl)c3)c(=S)s2)cc1OCC	·	·	·	18	·
O=c1c(C=NCCCn2ccnc2)c(-c2ccccc2)[nH]n1-c1nc2ccccc2s1	92*	98*	0.1	15	0
CCOC(=O)C1CCCN(CCCc2ccccc2)C1 (configuration not stated)	80*	20	0.2	9	0.8
Cc1ccc(NCc2nnc(SCC(=O)OC3CCCCC3)o2)c(C)c1	37	36	0.6	10	0.6
COc1ccc(CCNC(=O)CSc2nncs2)cc1	·	·	·	5	·
Cc1ccc(-c2noc(CNc3ccccc3)n2)cc1	·	·	·	18	·
CCOc1cc(S(=O)(=O)N2CCCC2)ccc1Cl	51*	-43	0.5	16	1.4
C=CCn1cnc2scc(-c3ccc(CC)cc3)c2c1=O	93*	53*	0.1	16	0.5
Cc1ccc(-n2nnnc2SCC(=O)N2CCc3ccccc3C2)c(C)c1	1	-100	1	4	2*
COc1ccccc1NC(=O)c1cc2n(n1)C(C(F)(F)F)CC(c1ccc3c(c1)OCO3)N2 (configuration not stated)	81*	75*	0.2	4	0.2
COc1cc(/C=N/NC(=O)COc2ccc(Cl)cc2)ccc1OS(=O)(=O)c1ccc(C)cc1	37	64*	0.6	8	0.4
O=C(Cn1nc(C(F)(F)F)c2c1CCCC2)NCCN1CCOCC1	64*	27	0.4	3	0.7
CCN(CC)c1ccc(C(=S)N2CCN(c3ccccc3)CC2)cc1	24	2	0.8	6	1
Cc1ccc(C(=O)C(OC(=O)CN2C(=O)c3ccccc3C2=O)c2ccccc2)cc1C (configuration not stated)	26	-96	0.7	4	2*
Cc1nn(C(C)(C)C)c(OC(=O)c2ccc3c(c2)OCO3)c1S(=O)(=O)c1ccccc1	62*	83*	0.4	32	0.2
SMILES	CYP2C19 inhib	CYP2C9 inh	CYP2C19 act	Measles CPE	CYP2C9 activ
O=C(OCCN1C(=O)c2ccccc2C1=O)c1cccc(OC(F)F)c1	90*	26	0.1	16	0.7
Cc1ccc(-c2noc(C3CCCN(S(=O)(=O)c4ccc5ccccc5c4)C3)n2)o1 (configuration not stated)	33	-32	0.7	10	1.3
CCCCCCC1C(C#N)=C(N)OC2=C1C(=O)CC(C)(C)C2 (configuration not stated)	·	·	·	13	·
Cc1ccc(-n2c(SCC(=O)Nc3cc(C)on3)nc3c([nH]c4ccccc43)c2=O)cc1	1	26	1	4	0.7
CCOc1ccc(CC2c3cc(OCC)c(OCC)cc3CCN2C(=O)c2cc(OC)c(OC)c(OC)c2)cc1OCC (configuration not stated)	65*	60*	0.3	1	0.4
O=C(CN(C1CCCCC1)S(=O)(=O)c1ccc(Cl)cc1)NCCCO	60*	31	0.4	5	0.7
O=C(NCCc1ccc(Cl)cc1)C1CCN(S(=O)(=O)N2CCC3(CC2)OCCO3)CC1	77*	33	0.2	4	0.7
O=C(CSc1nnc(-c2ccccc2)n1-c1ccccc1)N1c2ccccc2Sc2ccccc21	-6	-5	1.1	7	1.1
c1ccc(-c2c(-c3ccccc3)n(Cc3ccco3)c3ncnc(NCCCn4ccnc4)c23)cc1	100*	100*	0	2	0
CCOc1cccc(OCCOc2ccc(C(=O)c3ccccc3)cc2)c1	·	·	·	2	·
CCOC(=O)/C(N=Nc1sc(C(=O)OC)c(C)c1C(=O)OCC)=C(\O)CCl	·	·	·	4	·
COc1cc2c(cc1OC)-c1nnc(-c3ccco3)n1C1(CCCC1)C2	·	·	·	1	·
CC1Cc2ccccc2N1C(=O)Cn1nnc(-c2ccccc2NC(=O)C2CCC2)n1 (configuration not stated)	·	·	·	9	·
COc1ccc(NC(=O)CN2CCN(CC(=O)Nc3ccccc3Cl)CC2)cc1	85*	49	0.2	9	0.5
COc1cc(C(O)P(=O)(OC(C)C)c2ccc(N(C)C)cc2)cc(OC)c1OC (configuration not stated)	43	17	0.6	8	0.8
Fc1ccc(CN2CCN3CCCC3C2C2CCCCC2)cc1F (configuration not stated)	8	-1	0.9	15	1
CCOc1ccc(-n2c(SCc3nc(-c4cccs4)no3)nnc2-c2ccncc2)cc1	92*	94*	0.1	18	0.1
Cc1cc(C(=O)O)sc1C	·	·	·	8	·
C=CCn1c(Cc2csc(N)n2)nnc1SCC(=O)Nc1ccc(C(=O)OCC)cc1	32	43	0.7	3	0.6
c1ccc(CNn2nnnc2-c2ccccc2)cc1	68*	13	0.3	14	0.9
Cc1cccc(C(=O)N2CCC(Cc3ccccc3)CC2)c1[N+](=O)[O-]	·	·	·	4	·
CCC(NC(=O)c1cccc(Cn2cc([N+](=O)[O-])cn2)c1)c1ccc(C(C)C)cc1 (configuration not stated)	44	96*	0.6	22	0
COCCCNC(=O)CCc1nc(-c2ccccc2Cl)no1	-3	-4	1	20	1
Cc1ccccc1-c1cc(C(=O)Nc2sc(C)c(C)c2C(N)=O)c2ccccc2n1	69*	98*	0.3	8	0
CCC(NC(=O)N(Cc1ccccc1)Cc1ccc2c(c1)OCO2)(C(F)(F)F)C(F)(F)F	100*	94*	0	5	0.1
